Screening data from PubChem BioAssay.
An excerpt weighted towards active compounds, which were near 3.8% of everything screened.
Nrf2 inh – blocks Nrf2 signaling. Potency, µM (series often up to 46 µM), without a hit: top-dose activity change, negative = inhibition, actives largely listed as inhibitors. A549 ARE-Fluc reporter, luciferase luminescence, 18-24 h. actives 2.1% (n = 360,000); further: on the % scale 0 is the no-effect control and ±100 the full control effect; nearly all actives have a fitted effect of over 60% in size
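Nrf2 activity is the BugLite luminescence, read 15 min after reagent at room temperature, following CellTiter-Fluor cytotoxicity readout (30 min, 37C). Compound titrations were applied for 18-24 h to 5000 A549 ARE_Fluc cells/well in 5% FBS OPTI-MEM.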
ATXN2 expr inh – inhibitors of ATXN2 expression. actives 0.72% (n = 360,000). HEK-293 ATXN2-luciferase reporter, luminescence, 24 h. Potency, µM (highest dose often 57 µM), without a hit: at the top dose activity change, negative = inhibition, actives largely listed as inhibitors. AID 1745845; further: on the % scale 0 is the no-effect control and ±100 the full control effect; nearly all actives have a fitted effect of over 55% in size
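ATXN2-luciferase reporter cells (luciferase flanked by upstream and downstream ATXN2 gene portions) were treated 24 h at 37 °C with compounds at up to 57 uM. SteadyGlo luminescence gave expression; GF-AFC fluorescence gave viability.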
TGFb SMAD3 inh – blocks TGF-b signaling. AID 588855. actives 1.2% (n = 410,000). Potency, µM (series often up to 46.1 µM), for the others: at the top dose activity, negative = inhibition, hits mostly inhibitors. HepG2 CAGA-GFP TGF-b/SMAD3 reporter, GFP fluorescence, 18 h; TGF-beta stimulated, 500 pg/mL final; further: on the % scale 0 is the no-effect control and ±100 the full control effect; nearly all actives have a fitted effect of over 65% in size
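HEPG2 CAGA-GFP, 1000 cells/well; 2 h settle, 37 C; cpd via pin tool; TGF-b 500 pg/mL final; 18 h, 37 C; GFP imaging ex488/em500-530; %Activity normalised to -TGF-b and +DMSO controls; CRC fit, curve class.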
A549 tox – kills or reduces viability of A549 cells in Nrf2 counter-screen; AID 504648; Potency, µM (top dose mostly 46 µM), for inactives: at the top dose activity change, negative = cytotoxicity, hits mostly inhibitors; A549 ARE-Fluc cells, CellTiter-Fluor viability, 18-24 h; actives 0.16% (n = 390,000); further: on the % scale 0 is the no-effect control and ±100 the full control effect
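A549 ARE-Fluc cells in 5% FBS OPTI-MEM, 5000 cells/well, rested 2 h then exposed to compounds in concentration-response for 18-24 h at 37 °C. Viability by CellTiter-Fluor fluorescence (Ex 405/Em 525) after 30 min; luciferase luminescence (BugLite, 15 min, RT) read afterwards.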
S2 tox – viability counter-screen for ATXN expression inhibitors. S2 cells (HEK-293 line with an ATXN2-luciferase reporter) viability, CellTiter-Fluor protease fluorescence, 24 h. Potency, µM (titrated, usually from 56.7 µM), hits mostly cytotoxic. actives 0.49% (n = 400,000). AID 651635; further: nearly all actives have a fitted effect of over 40% in size
HepG2 tox – HepG2 cytotoxicity, counter-screen for TGF-b inhibitors. HepG2 CAGA-GFP viability, ATP luminescence, 18 h. Potency, µM (titrated, usually from 46.1 µM), without a hit: at the highest dose activity change, negative = cytotoxicity, actives largely listed as cytotoxic. actives 0.76% (n = 410,000)
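CellTiter-Glo luminescence gave cytotoxicity after 18 hours at 37 degrees C. The cells were HepG2 CAGA-GFP in 1% FBS DMEM, stimulated with 500 pg/mL TGF-beta after compound addition. %Activity was normalised to no-cell wells (complete cell-killing) and DMSO (no toxicity), and curves were fitted and classified.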
* hit, by the source's call; i = inactive; ? = inconclusive; / = no result shown; ! = repeats disagree. The call rests on the fitted dose curve; in most records, active means well fitted curve in the direction sought with a large enough effect; inconclusive means small, poorly fitted or top-dose-only effect, or another doubt; inactive means no such curve, though single readings can be large; an effect the other way counts as inactive or inconclusive. Potency means the concentration at half of the fitted maximal effect.

SMILES	Nrf2 inh	ATXN2 expr inh	TGFb SMAD3 inh	A549 tox	S2 tox	HepG2 tox
C=C(C)[C@@H]1[C@H]2OC(=O)[C@H]1[C@]1(O)C[C@H]3O[C@]34C(=O)O[C@H]2[C@]14C	-2%	3%	0%	1%	i	-13%
CCn1c(C)c(C(=O)NCCc2ccccc2)c2cc(OC)ccc21	-8%	5%	3%	1%	i	18%
CCOc1ccc(Nc2c(S(=O)(=O)c3ccc(C)cc3)cnc3ccccc23)cc1	23µM*	?	?	-14%	?	-28%
CCOC(=O)[C@]12Cc3cc4c(cc3[C@H]1N(Cc1ccccc1)C(=O)c1ccccc12)OCO4	?	?	?	-25%	?	-10%
Cc1ccc(NC(=O)c2cc(-c3cc(Cl)ccc3C)n[nH]2)cc1NS(C)(=O)=O	/	?	-10%	/	10µM*	-32%
O=C(NCCOCCn1c(=O)oc2ccccc21)Nc1ccc(F)cc1F	-29%	-26%	?	0%	i	-25%
CC(=O)Nc1ccc(OC(=O)N2CCN(/[N+]([O-])=N/Oc3ccc([N+](=O)[O-])cc3[N+](=O)[O-])CC2)cc1	/	/	?	/	/	-101%
CCOC(=O)CC1c2ccccc2-n2nncc2CN1Cc1ccc(OC)cc1 (stereo unspecified)	23µM*	2%	0%	-11%	i	-6%
CCOC(=O)c1cccc(C2=C(CNC(=O)c3ccc([N+](=O)[O-])cc3)[C@H]3CC[C@@H](C2)N3Cc2ccccc2)c1	/	?	?	/	?	-46%
NC(Cc1ccc(F)cc1)c1csc(Nc2ccccn2)n1 (stereo unspecified)	/	?	?	/	i	25µM*
Oc1c(Cl)c(Cl)c(Cl)c(Cl)c1Cl	23µM*	?	?	-1%	i	-37%
O=C1NC(=O)N(Cc2ccco2)C(=O)/C1=C/C=C/c1ccco1	-6%	?	7.1µM*	0%	?	-25%
C=C1C(=O)O[C@@H]2C[C@@H](C)[C@@H]3C=CC(=O)[C@@]3(C)[C@@H](OC(C)=O)[C@H]12	4.1µM*	1.1µM*	0.71µM*	9.2µM*	/	2.5µM*
CCOC(=O)C1(CCc2ccccc2)CCN(Cc2cccc3c2OCO3)CC1	?	-27%	-27%	2%	i	-29%
CN1CC[C@@]2(C)c3cc(O)ccc3N(C)C12 (stereo partly specified)	/	/	?	/	/	-106%
NC(=O)c1cc(N2CC2)c([N+](=O)[O-])cc1[N+](=O)[O-]	13µM*	19%	8%	?	i	2%
COC[C@H]1OC(=O)c2coc3c2[C@@]1(C)C1=C(C3=O)[C@@H]2CCC(=O)[C@@]2(C)C[C@H]1OC(C)=O	3.7µM*	-23%	?	16µM*	i	-28%
O=C(O)COc1ccc(Cl)cc1Cl	11%	-11%	4%	4%	i	0%
CCc1cccc(NC(=O)CN2C(=O)CN=C(c3ccccc3F)c3cc(Cl)ccc32)c1	/	/	13µM*	?	/	-55%
CCOC(=O)[C@]12Cc3ccc(C)cc3[C@H]1N(C1CCCCC1)C(=O)c1cc(OC)ccc12	/	4µM*	/	/	4.5µM*	/
CC(C)NC(=O)Cn1cc(C(=O)c2ccccc2)c2ccccc21	-2%	/	-6%	5%	i	-16%
CC(=O)OC(C)(C)/C=C/C(=O)[C@](C)(O)[C@H]1[C@H](O)C[C@@]2(C)[C@@H]3CC=C4[C@H](C[C@H](O)C(=O)C4(C)C)[C@]3(C)C(=O)C[C@]12C	?	14µM*	2.8µM*	?	/	-82%
CCn1nc(-c2ccccc2)nc2c(=O)n(C)c(=O)nc1-2	2.9µM*	28µM*	0.56µM*	4.1µM*	/	-96%
